The record followed here is PubChem BioAssay.

“And” between values parts separate entries of the source, which are not always exact repeats. Equal entries are not always repeated. The source made the active and inactive calls.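 Rule for the calls, unless noted: active = normalized viability below 100% at a tested concentration; inactive = the rest.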

A short description of experiment [1]: drug combination growth inhibition, ovarian cancer – cell-based, oncology-focused library, rucaparib conditional, profiling panel (AID 1508598). To be noted: patient-derived ovarian cancer cells, CellTiter-Glo viability, 144 h, stronger effect = lower value.
Experiment [2] is described as follows: P. berghei load reduction in hepatocytes – cell-based, HepG2, luciferase luminescence, HepG2 viability, primary screen (AID 624349; in the data active = parasite load remaining mostly below about 12%, no sharp cut-off; inactive = mostly above about 10%;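 note: 100% = mean of DMSO negative control wells on the same plate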). To be noted: P. berghei liver stage in HepG2, luciferase luminescence, concentration not given here; parasite load remaining: stronger effect = lower value; viability: measured here: HepG2 viability without parasites.
Experiment [3] can be described thus: Wnt pathway potentiators raising nuclear beta-catenin – imaging, WNT3A-conditioned medium, mouse C2C12, NPC library, primary screen (AID 1117326; in the data active = nuclear beta-catenin stimulation mostly above about 4.2%, no sharp cut-off; inactive = mostly below about 10%). To be noted: stronger effect = higher value.
A short description of experiment [4]: stimulators of insulin release from INS-1E, primary screen, cell-based, 5 mM glucose, NPC library (AID 1117329;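 active = compound raises insulin release from rat beta cells at 5 mM glucose, no numeric limit stated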). To be noted: rat INS-1E insulin secretion, at 10 µM, stronger effect = higher value.
Experiment [5] is described as follows: growth inhibition of GSK3B-pretreated HCT116 cells – cell-based, CellTiter-Glo, 0.2 to 20 µM (AID 1117336;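 active = compounds lowering colon cancer cell viability after pretreatment blocking the GSK3B kinase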). To be noted: HCT116 viability after GSK3B inhibitor, at 20 µM, stronger effect = higher value.
Experiment [6] can be described thus: inhibition of endothelial tube formation, primary screen, imaging, VEGF stimulated, CD31 staining, tube area, NPC library (AID 1117340;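 active = compound that reduces growth-factor-driven endothelial tube area in a mixed cell culture, no cutoff stated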). To be noted: VEGF-stimulated ADSC/ECFC co-culture, at 10 µM, stronger effect = higher value.
A short description of experiment [7]: GLP1 release stimulators, primary, NCI-H716, NPC library (AID 1117341;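 active = compound raises GLP1 secretion from the human gut endocrine cells, with no numeric limit stated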). To be noted: NCI-H716 cells, at 10 µM, stronger effect = higher value.
The nature of experiment [8]: HCT116 colon cancer cell growth inhibition, primary screen, CellTiter-Glo luminescence, NPC library (AID 1117342;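 active = compounds that lower survival of HCT116 colon cancer cells in the luminescence readout, no numeric limit stated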). To be noted: at 20 µM (top of the series).
Experiment [9] can be described thus: reduced SW480 viability measured with CellTiter-Glo, NPC library, primary (AID 1117343;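 active = compounds that lower viability of the colon cancer cells in the luminescence readout, with no numeric limit stated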). To be noted: CellTiter-Glo luminescence; at 20 µM (top of the series) unless noted.
The nature of experiment [10]: NPC library primary testing for decreased DLD-1 cell viability via CellTiter-Glo (AID 1117346;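 active = compounds that lower survival of DLD-1 colon cancer cells in the luminescence readout, no cutoff given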). To be noted: DLD-1 viability, CellTiter-Glo luminescence; at 20 µM (top of the series).
Experiment [11] can be described thus: viability loss with induced miR-34 in A549 – imaging, A549 dox-inducible miR-34, nuclei and caspase counts, primary screen (AID 1347080;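 active = compounds whose cell count with miR-34 switched on is under 0.7 times the count with it off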). To be noted: A549 miR-34 inducible, Hoechst nuclei count, 48 h.
Experiment [12] in a line: MELAS cybrid and Rieske KO viability enhancers – cell-based, MELAS cybrids, Rieske KO mouse fibroblasts, CellTiter-Glo, primary screen (AID 1508586;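 active = mean z-score across replicates of 1.96 or higher in either the MELAS or the Rieske mutant cell line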;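 note: z relative to plate mean and SD of compound and empty wells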). To be noted: low glucose.
Experiment [13] is described as follows: galactose survival enhancers in mitochondrial complex I cybrids – cell-based, galactose medium, ATP luminescence, primary screen (AID 1645843;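 active = z-score of at least 1.8 in each of two replicates, scored against plate mean and spread of sample wells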;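 note: positive z means more ATP and so rescue of galactose-driven cybrid death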). To be noted: complex I mutant cybrid cells, 72 h, stronger effect = higher value.
[14] abbreviates: stronger effect = lower value, cell number ratio, induced over uninduced.
Where [15] appears, read: measured here: relative caspase fold change +Dox/-Dox.
Where [16] appears, read: measured here: total cells with miR-34 induction, stronger effect = lower value.
The mark [17] stands for this setting: measured here: total cells without miR-34 induction.
Setting [18] is: MELAS cybrid survival, CellTiter-Glo 48 h, stronger effect = higher value.
[19] abbreviates: Rieske KO mouse fibroblast survival, CellTiter-Glo 72 h.

Consider `Nc1cccc2c1CN(C1CCC(=O)NC1=O)C2=O` (stereo unspecified), for which the viability was 107% (inactive) in [1] (at 0.0195 µM, OCI-P5x cells, without rucaparib); 120% (inactive) in experiment [1] (at 0.0781 µM, OCI-C5x cells, with rucaparib 10 µM, 100% = cells with rucaparib alone); 132% (inactive) in [1] (at 0.0781 µM, OCI-C5x cells, without rucaparib); 133% (inactive) in experiment [1] (at 0.0781 µM, OCI-P5x cells, with rucaparib 20 µM, 100% = cells with rucaparib alone); 109% (inactive) in [1] (at 0.0781 µM, OCI-P5x cells, without rucaparib); 118% (inactive) in experiment [1] (at 0.313 µM, OCI-C5x cells, with rucaparib 10 µM, 100% = cells with rucaparib alone). The viability in experiment [1] (at 0.313 µM, OCI-C5x cells, without rucaparib) is 117% (inactive); in experiment [1] (at 0.313 µM, OCI-P5x cells, with rucaparib 20 µM, 100% = cells with rucaparib alone) it was 129% (inactive); in [1] (at 0.313 µM, OCI-P5x cells, without rucaparib), 109% (inactive); in [1] (at 1.25 µM, OCI-C5x cells, with rucaparib 10 µM, 100% = cells with rucaparib alone), 121% (inactive); in [1] (at 1.25 µM, OCI-C5x cells, without rucaparib) it was 119% (inactive); in experiment [1] (at 1.25 µM, OCI-P5x cells, with rucaparib 20 µM, 100% = cells with rucaparib alone) it was 114% (inactive). Also, the viability in experiment [1] (at 1.25 µM, OCI-P5x cells, without rucaparib) was 103% (inactive); in experiment [1] (at 5 µM, OCI-C5x cells, with rucaparib 10 µM, 100% = cells with rucaparib alone) it was 115% (inactive); in experiment [1] (at 5 µM, OCI-C5x cells, without rucaparib), 117% (inactive); in [1] (at 5 µM, OCI-P5x cells, with rucaparib 20 µM, 100% = cells with rucaparib alone), 132% (inactive); in [1] (at 5 µM, OCI-P5x cells, without rucaparib) it was 110% (inactive).
With `CC(=O)N(CC(O)CO)c1c(I)c(C(=O)NCC(O)CO)c(I)c(C(=O)NCC(O)CO)c1I` (stereo unspecified), the parasite load remaining in experiment [2] was 114% (inactive) and 69.4% (inactive). Besides, the viability in experiment [2] was 108% and 73.4%. The nuclear beta-catenin stimulation was -2.4% (inactive) in experiment [3] (at 10 µM) and -1.5% in experiment [3] (stimulation, at 2 µM). In experiment [4], the insulin secretion stimulation was 7% (inactive). In addition, the viability decrease in [5] was -5% (inactive). Moreover, the tube area decrease in [6] was 1.5% (inactive). The GLP1 secretion stimulation in experiment [7] is -5.6% (inactive). Moreover, in experiment [8], the inhibition of viability is 4.5% (inactive). In addition, the viability decrease (inhibition) is 4.9% (inactive) in experiment [9] and 0.4% (inactive) in experiment [10]. In addition, the fold change in experiment [11] (setting [14]) was 0.842 (inactive); in experiment [11] (setting [15]), 1.09. In addition, the cell count in experiment [11] (setting [16]) worked out at 8930; in experiment [11] (setting [17]), 10600. For the same compound, the z-score in experiment [12] (setting [18]) is 0.412 (inactive); in experiment [12] (setting [19]), -0.115.
Regarding `CCOC(=O)/C=C(C)/C=C/C=C(C)/C=C/c1c(C)cc(OC)c(C)c1C`, in experiment [2], the parasite load remaining was 13.4% (inactive). Further, the viability in experiment [2] stood at 74%. Further, the nuclear beta-catenin stimulation in experiment [3] (at 10 µM) is -2.1% (inactive); in [3] (stimulation, at 2 µM), -0.4%. Also, the insulin secretion stimulation in [4] was 2.6% (inactive). In addition, the viability decrease in experiment [5] was 62.2% (active). Also, the tube area decrease in experiment [6] is 3.9% (inactive). The GLP1 secretion stimulation in [7] is -2.9% (inactive). Further, the inhibition of viability in experiment [8] is 59.4% (active). In addition, the viability decrease (inhibition) is 60.3% (active) in experiment [9] and 25.3% (inactive) in [10]. Moreover, the fold change in experiment [11] (setting [14]) was 0.857 (inactive); in [11] (setting [15]), 1. In addition, the cell count in experiment [11] (setting [16]) worked out at 9250; in experiment [11] (setting [17]), 10800. The z-score was 0.196 (inactive) and -0.0105 (inactive) in experiment [12] (setting [18]); 0.164 and -0.496 in experiment [12] (setting [19]); -1.38 (inactive) in [13].
As for `O=c1[nH]c2ccccc2n1CCCN1CCN(C(c2ccccc2)c2ccccc2)CC1`, the parasite load remaining in experiment [2] was 29.6% (inactive). The viability in experiment [2] came out at 106%. The nuclear beta-catenin stimulation in experiment [3] (at 10 µM) was 2.7% (inactive); in experiment [3] (stimulation, at 2 µM), 2%. In experiment [4], the insulin secretion stimulation was 1.95% (inactive). Further, in experiment [5], the viability decrease was 72% (active). In [6], the tube area decrease is 20.5% (inactive). In addition, the GLP1 secretion stimulation in experiment [7] is 1.4% (inactive). Besides, in experiment [8], the inhibition of viability is 76.3% (active). Besides, the viability decrease (inhibition) was 110% (active) in [9] and 78.8% (active) in experiment [10]. For the same compound, the fold change in experiment [11] (setting [14]) is 0.906 (inactive); in experiment [11] (setting [15]) it was 1.22. For the same compound, the cell count came to 8130 in [11] (setting [16]) and 8980 in experiment [11] (setting [17]). The results for the z-score in [12] (setting [18]), in [12] (setting [19]) and in experiment [13] were -0.355 (inactive), -0.351 and -1.56 (inactive), respectively.
On to `COc1nccnc1NS(=O)(=O)c1ccc(N)cc1`, for which the nuclear beta-catenin stimulation is 1.5% (inactive) in [3] (at 10 µM) and 3.9% in experiment [3] (stimulation, at 2 µM). Further, the insulin secretion stimulation in [4] was 1.7% (inactive). Moreover, the viability decrease in experiment [5] was 3.6% (inactive). Also, the tube area decrease in experiment [6] was 2.9% (inactive). Further, the GLP1 secretion stimulation in [7] is 2.7% (inactive). Further, the inhibition of viability in experiment [8] was 6.8% (inactive). The viability decrease (inhibition) in [9] was -1.3% (inactive); in experiment [10], -5.6% (inactive). The figures for the fold change in [11] (setting [14]) and in experiment [11] (setting [15]) were 0.87 (inactive) and 0.163, respectively. In addition, the figures for the cell count in experiment [11] (setting [16]) and in experiment [11] (setting [17]) were 9240 and 10600, respectively. The z-score in experiment [12] (setting [18]) is 0.483 (inactive); in [12] (setting [19]) it was -0.166; in experiment [13] it was -0.33 (inactive).
